Each structure is given as a SMILES string. About 1,100 (1.7%) of roughly 63,000 compounds were called active. What follows is part of a selection rich in actives, with near analogues and random picks from the rest. Entries with a potency or affinity are not part of this list. A number with no mark means an inactive call.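 The calls were made as follows: active = compounds whose percent cytotoxicity in the single-dose primary screen, scaled between solvent and toxic-drug controls, exceeds 50; inactive = the rest.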

A short description of this experiment: viability loss of HPDE-C7K cells – cell-based, fluorescence, HTS, primary screen (AID 431).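 Also: 0% = DMSO solvent wells and 100% = doxorubicin-treated wells.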 Conditions: HPDE-C7K KRASV12 cells, Alamar Blue viability, 48 h; at 10 µM; stronger effect = higher value. (The colour change of resazurin is a common sign of viable cells or microbes.)
For `CCOC(=O)c1[nH]c(C)c(C(=O)N2CCc3ccccc32)c1C`, the cytotoxicity is 57.6% (active).

`c1cncc(-c2nc(NCc3ccco3)c3ccccc3n2)c1`: the cytotoxicity is 10.1%.

With `c1ccc(CNc2ncnc3c2cnn3-c2ccccc2)cc1`, the cytotoxicity was 36%.

As for `CCc1cc2c(N3CCN(c4nnc(CC)s4)CC3)ncnc2s1`, the cytotoxicity is 19.4%.

For `Cn1c(C(=O)Nc2ccc3c(c2)OCCO3)cc2c(=O)n(C)c3ccccc3c21`, the cytotoxicity is 48.6%.

In the case of `COc1ccc(-c2nnc(NC(=O)c3ccc(S(=O)(=O)N4CCCc5ccccc54)cc3)o2)cc1`, the cytotoxicity was 49.3%.

On to `Nc1c(N2CCN(c3ccccc3)CC2)c2ccccc2oc1=O`, for which the cytotoxicity was -3.7%.

As to `C=C(C)Cn1c(Sc2nc3ccccc3[nH]2)nc2c1c(=O)[nH]c(=O)n2C`, the cytotoxicity is 21.2%.

`CCN1C(=O)c2cccc3c(NC(=O)c4ccc(S(=O)(=O)N(C)C)cc4)ccc1c23`: the cytotoxicity is 0%.

Consider `C=CCn1c(SCC(=O)NCc2ccco2)nc2sc3c(c2c1=O)CCCCC3`, for which the cytotoxicity is 6%.

For `CC1=C(C(=O)OC(C)C)C(c2ccccn2)n2ncnc2N1` (stereo not given), the cytotoxicity was 5.9%.

As for `O=C(NCc1ccccc1)c1cccc(NC(=O)c2ccco2)c1`, the cytotoxicity was 35.4%.

For the molecule `CCC1S/C(=C(\C#N)C(=O)NCc2ccco2)N(c2ccc(F)cc2)C1=O` (stereo not given), the cytotoxicity was -16.6%.

For the molecule `COc1ccc(OCc2nn3c(-c4ccccn4)nnc3s2)cc1`, the cytotoxicity was 4%.

As to `CC(=O)Nc1ccc(NC(C)=O)s1`, the cytotoxicity was -16.5%.

For `COCCn1c(SCC(=O)Nc2nc(C)c(Cl)cc2Cl)nc2ccccc21`, the cytotoxicity was -6.8%.

For the molecule `O=C(C(NS(=O)(=O)c1cccs1)c1ccccc1)N1CCN(c2ccccc2)CC1` (stereo not given), the cytotoxicity is -9.8%.

Regarding `COc1ccc(-c2oc3ncn4nc(COc5ccccc5)nc4c3c2-c2ccc(OC)cc2)cc1`, the cytotoxicity was 57.9% (active).

Consider `CC1CC(=O)N(Cc2ccccc2)c2ccccc2N1C=O` (stereo not given), for which the cytotoxicity was 7.1%.

For the molecule `Cc1nnc(SCC(=O)N2CCN(S(=O)(=O)c3ccccc3)CC2)[nH]c1=O`, the cytotoxicity was 1.8%.

Consider `OCc1nnn(-c2cccc(C(F)(F)F)c2)c1CO`, for which the cytotoxicity was -2.5%.

Turning to `Cc1ccnc(SCC(=O)Nc2oc(-c3ccccc3)c(-c3ccccc3)c2C#N)n1`, the cytotoxicity is 29.2%.

Take `CC(=O)N1CCc2cc(C(=O)CN3CCN(c4cccc(Cl)c4)CC3)ccc21`: the cytotoxicity was -4%.

As to `NC(=O)CSc1nc2ccccc2n1-c1ccccc1`, the cytotoxicity is 8.7%.

Consider `C=C(C)COc1ccc(-c2n[nH]c(C)c2Oc2ccccc2OC)c(O)c1`, for which the cytotoxicity is 66.1% (active).

Consider `CSc1nc(-c2ccco2)cc(-c2ccccc2)c1C#N`, for which the cytotoxicity is 45%.

Consider `Cc1ncoc1C(=O)Nc1ccc(Oc2ccccc2)cc1`, for which the cytotoxicity is -7.3%.

Turning to `Cn1c(-c2ccccc2)cnc1SCC(=O)NCc1ccco1`, the cytotoxicity was -16.1%.

Turning to `COCCCn1cnc2c(c1=O)c1nc3ccccc3nc1n2-c1ccc(C)cc1`, the cytotoxicity was -9.5%.

`Cc1ccc(C(C)C)cc1S(=O)(=O)NCc1cccnc1`: the cytotoxicity is 0.8%.

With `COCC(=O)Nc1sc2c(c1C(=O)OC)CCCC2`, the cytotoxicity was -0.8%.

`CCCCCCOC(=O)C1=C(C)NC(=O)NC1c1ccc(O)cc1` (stereo not given): the cytotoxicity was -1.4%.

For `CSc1nc(N2CCN(CCO)CC2)c2sc3nc(-c4ccco4)c4c(c3c2n1)CCC4`, the cytotoxicity was 4.4%.

For the molecule `Cc1cc(NC(=O)COc2ccc(N(C)S(=O)(=O)c3ccccc3)cc2)no1`, the cytotoxicity is -0.8%.

For `COc1ccc(-c2ccc(-c3noc(-c4ccco4)n3)c(OC)n2)cc1`, the cytotoxicity is 9.8%.

For `O=C(c1ccc(COc2ccccc2Cl)o1)N1CCN(Cc2ccc3c(c2)OCO3)CC1`, the cytotoxicity was 65.1% (active).

As to `CCn1c2ccccc2c2cc(N)ccc21`, the cytotoxicity was 22.9%.

For the molecule `CC(C)Oc1ccccc1C1CC(=O)Nc2cc3c(cc21)OCCO3` (stereo not given), the cytotoxicity is 45.7%.

Take `COC(=O)C1CCN(C(=O)COC(=O)Cc2c[nH]c3ccccc23)CC1`: the cytotoxicity was 2.5%.

Consider `Nc1nc(NC(=O)c2cccnc2)nn1-c1ccccc1`, for which the cytotoxicity was 0.1%.

With `CCOC(=O)n1ccc(C(=O)Nc2ccccc2F)n1`, the cytotoxicity is -9.8%.

On to `Cc1ccc(C2c3c(oc4cc(C)c(C)cc4c3=O)C(=O)N2CCCN2CCOCC2)cc1` (stereo not given), for which the cytotoxicity is -5.4%.

In the case of `COc1ccc(-c2csc3ncnc(NCCN4CCOCC4)c23)cc1`, the cytotoxicity was 25.8%.

With `Clc1ccc(-n2cnnn2)cc1`, the cytotoxicity is -0.1%.

Turning to `COC(=O)c1ccc(-c2nc3ccccc3o2)cc1`, the cytotoxicity is -20.7%.

As for `O=C1c2ccccc2NC(c2ccco2)N1O` (stereo not given), the cytotoxicity is 9.4%.

As to `C=CCNc1nc(N2CCCCC2)c(C#N)c2c1CN(Cc1ccccc1)CC2`, the cytotoxicity is -1.7%.

As to `O=C(CCS(=O)(=O)c1cccc2nsnc12)NCc1ccccc1`, the cytotoxicity was -10.5%.

`OC1C[N+]2(CCCCC2)C1`: the cytotoxicity was -0.4%.

On to `CCOC(=O)C(Cc1ccccc1)C(=O)Nc1nccs1` (stereo not given), for which the cytotoxicity is 15.3%.

On to `COc1ccc2c(c1)c1ncnc(N3CCN(Cc4ccc5c(c4)OCO5)CC3)c1n2C`, for which the cytotoxicity was 43.1%.

Turning to `c1cn2c(NC3CCCC3)c(-c3ccc(N4CCOCC4)cc3)nc2cn1`, the cytotoxicity is 7.8%.

On to `O=C(Nc1ccc(F)cc1)N1CCN(C/C=C/c2ccccc2)CC1`, for which the cytotoxicity is 25.8%.

`COc1cccc(C2=CC(c3ccccc3)n3nnnc3N2)c1` (stereo not given): the cytotoxicity is 43.2%.

Take `CN1CC2(Cc3c1ccc1ccccc31)C(=O)OC(C)(C)OC2=O`: the cytotoxicity was 64.4% (active).

Turning to `CCCCOC(=O)Cn1c(=O)oc2ccc(C)cc21`, the cytotoxicity is 5.8%.

In the case of `CCN(CC(=O)NC1CCCCC1)S(=O)(=O)c1ccc(Cl)cc1`, the cytotoxicity is -13.6%.

Turning to `CC1(C)CC(=O)C2=C(C1)Oc1ncn(CCCn3ccnc3)c(=N)c1C2c1ccccc1` (stereo not given), the cytotoxicity was 9.8%.

For the molecule `O=C(c1ccc(Cn2cc(Br)cn2)cc1)N1CCN(c2ccccc2)CC1`, the cytotoxicity was 54.2% (active).

In the case of `Cc1ccccc1-n1c(C)nnc1SCC(=O)N1CC(=O)Nc2ccccc21`, the cytotoxicity was -8.9%.

Consider `CCOC(=O)C1=C(C)NC(=O)NC1c1cn(-c2ccccc2)nc1-c1cccs1` (stereo not given), for which the cytotoxicity was 23.8%.

Consider `O=C(NC1CCCCC1)N1CCC(c2nc3ccc(Cl)cc3[nH]2)CC1`, for which the cytotoxicity was 7.4%.

As to `O=C(OC1CCCCC1)c1ccc(NC(=O)c2ccco2)cc1`, the cytotoxicity is 74.9% (active).

On to `COc1ccccc1CN(CC(=O)NCc1ccco1)C(=O)CNS(=O)(=O)c1ccccc1`, for which the cytotoxicity was 1.2%.

On to `COc1ccc(Oc2c(C)oc3cc(OC(=O)N4CCOCC4)ccc3c2=O)cc1`, for which the cytotoxicity is -5%.

`CCOC(=O)N1CCN(c2ncnc3c2[nH]c2ccc(OC)cc23)CC1`: the cytotoxicity was 18.4%.

For `COc1ccc(NC(=O)c2ccc(COc3ccccc3Br)o2)cc1OC`, the cytotoxicity was 40.4%.

For `CC1(N2CCOCC2)CC2(O)C(=[N+]1[O-])CCc1nonc12` (stereo not given), the cytotoxicity is 17.7%.

For `COc1ccc(N2CSC3=C(C#N)C(c4ccc(OC)c(OC)c4)CC(=O)N3C2)c(OC)c1` (stereo not given), the cytotoxicity is -12%.

For `COc1ccc(-c2nnc3sc(-c4cccs4)nn23)cc1OC`, the cytotoxicity was 11.7%.

Take `CN1C(=O)CC(C(=O)Nc2ccc(F)cc2)SC1=Nc1ccc2c(c1)OCO2` (stereo not given): the cytotoxicity is 12.5%.

`CC1CCc2nc(NC(=O)CN3CCOCC3)sc2C1` (stereo not given): the cytotoxicity is -3.7%.

With `N#Cc1ccc(NC(=O)Nc2ccc(Cl)cc2)cc1`, the cytotoxicity is 67.5% (active).

Consider `Cc1ccc(S(=O)(=O)Cn2nnnc2C(C(C)C)N2CCN(C(=O)c3ccco3)CC2)cc1` (stereo not given), for which the cytotoxicity was -8.7%.

As to `COc1ccccc1C(=O)Nc1nnc(-c2ccc(F)cc2)o1`, the cytotoxicity is -1.2%.

On to `COc1ccc(CCn2c(N)c(C#N)c3nc4ccccc4nc32)cc1OC`, for which the cytotoxicity was -1.9%.

Turning to `COc1ccc(OC)c(NC(=O)CN2CCC(C(=O)c3ccc(C)cc3)CC2)c1`, the cytotoxicity is 4.8%.

In the case of `COc1ccccc1NC(=O)N(Cc1ccco1)Cc1cc2cccc(C)c2[nH]c1=O`, the cytotoxicity was -5%.

Take `CCCCn1c(-c2cc(Cl)ccc2OC)n[nH]c1=S`: the cytotoxicity was -11.5%.

As for `CCNc1nc(CC)nc2c1oc1ccccc12`, the cytotoxicity was -17.1%.

`Cc1ccc2c(COn3nnc4ccc(S(=O)(=O)N(C)C)cc43)cc(=O)oc2c1C`: the cytotoxicity was 2.9%.

As for `CCn1c(=N)c(C(=O)NCc2cccnc2)cc2c(=O)n3cccc(C)c3nc21`, the cytotoxicity was 1.8%.

With `Cc1ccc2cc(CN(Cc3ccccc3)Cc3nnnn3C3CCCC3)c(=O)[nH]c2c1`, the cytotoxicity is 56.3% (active).

In the case of `COc1ccc(NC(=O)C2CCCN2C(=O)NCc2ccccc2)c(OC)c1` (stereo not given), the cytotoxicity is -13.7%.

Turning to `O=C(Nc1ccc2c(c1)OCO2)C(c1ccc(Cl)cc1)N1CCC2(CC1)OCCO2` (stereo not given), the cytotoxicity is 5.8%.

`CCCC1COC(Cn2cncn2)(c2ccc(C)cc2)O1` (stereo not given): the cytotoxicity was -8.6%.

Consider `CCCc1ccc(Oc2cn[nH]c2-c2ccc(O)cc2O)cc1`, for which the cytotoxicity is 29.1%.

`O=C(CSc1nnc(-c2ccccn2)n1Cc1ccccc1)N1CCCC1`: the cytotoxicity was -3%.

In the case of `Cc1ccc2oc(-c3cccc(NC(=O)C4CCCO4)c3)nc2c1` (stereo not given), the cytotoxicity was 3.3%.

For `O=C(NCC12CC3CC(CC(C3)C1)C2)c1nc2ncccn2n1`, the cytotoxicity is 7.1%.

As for `COc1ccc(N2CCN(Cc3cc(=O)oc4ccc(Cl)cc34)CC2)cc1`, the cytotoxicity is -1.6%.

As to `Cc1nn(Cc2ccc(Cl)cc2Cl)c(C)c1NC(=O)c1nc2n(n1)C(C(F)F)CC(C)N2` (stereo not given), the cytotoxicity is 9.5%.

In the case of `N=c1c(C(=O)NCc2ccc(F)cc2)cc2c(=O)n3ccccc3nc2n1Cc1ccco1`, the cytotoxicity is -3.9%.

On to `O=S(=O)(c1ccc2ccccc2c1)N(CC(O)CN1CCOCC1)c1ccccc1` (stereo not given), for which the cytotoxicity is -11.1%.

Turning to `c1cncc(Nc2nc(-c3ccncc3)cs2)c1`, the cytotoxicity is 4.9%.

Source of the values: PubChem BioAssay AID431 (Sanford-Burnham Center for Chemical Genomics, 2006).
